The source of these data is PubChem BioAssay (NCATS).

Test [1] is described as follows: AP1 Signaling Pathway (AID 357; active = well fitted curve in either direction with a large enough effect, not every such curve was filed as active; note: % is set by controls: 0 for no effect and ±100 for the full control effect). To be noted: ME-180 AP-1-bla reporter, EGF-induced, beta-lactamase ratio, 5 h; at 7.69 µM (top of the series) unless noted. The essentials: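 AP-1-bla ME-180 cells with beta-lactamase reporter under AP-1 response element, stimulated with EC50 EGF; compounds titrated, 5 hours at 37 degrees Celsius. CCF4 read at 460/530 nm ratio; positive and negative modulators judged by AC50.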

A short description of test [2]: NFAT Signaling Pathway (AID 444; active = well fitted curve in either direction with a large enough effect, not every such curve was filed as active;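 note: carbachol stimulus at about its EC50 of 1 µM final; % is set by controls: 0 for no effect and ±100 for the full control effect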). Conditions: Jurkat NFAT-bla M1, carbachol, beta-lactamase ratio, 5 h; at 7.69 µM (top of the series) unless noted. The essentials: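 Jurkat cells with NFAT-driven β-lactamase reporter and co-expressed M1 receptor, stimulated with carbachol (final 1 uM, ~EC50), compound titration, 5 h at 37 °C. CCF4 loaded 1 h at RT; 460/530 nm ratio gave %activity and AC50.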

A short description of test [3]: Stat Signaling Pathway (AID 446; active = well fitted curve in either direction with a large enough effect, not every such curve was filed as active;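 note: ME-180 cervical cancer cells given 40 pM IL-6 alongside compound; SIE-controlled beta-lactamase reporter measured as 460/530 nm FRET emission ratio; % is set by controls: 0 for no effect and ±100 for the full control effect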). Conditions: ME-180 SIE beta-lactamase reporter, IL-6 stimulated, 5 h; at 7.69 µM (top of the series) unless noted. The essentials: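 Emission at 460 and 530 nm (excitation 405 nm) reports SIE-controlled beta-lactamase in ME-180 cells. Cells received compound with 40 pM IL-6 for 5 hrs at 37 C; data scaled between 300 pM IL-6 and 125 nM JAK-inhibitor controls.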

Test [4] has as its target Glucocorticoid receptor (Homo sapiens) (UniProt P04150). Briefly: GR-GFP Redistribution (AID 450;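 active = compounds whose dose series gives a full or clear partial fitted curve of increased nuclear translocation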; note: potency is the fitted concentration of half-maximal effect). To be noted: U2OS GR-GFP nuclear translocation, laser cytometry, 2 h.
Test [5] has the same target. Briefly: GR-EFC Redistribution (AID 451; calls by dose curve; note: potency is the fitted concentration of half-maximal effect). Conditions: CHO-K1 GR-EFC translocation, beta-gal luminescence, 2 h. The essentials:
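CHO-K1 cells expressing nuclear EA and GR-ED fragments of b-gal; compounds titrated up to 46 uM final, 2 h at 37 C. GR nuclear translocation read as complemented b-gal luminescence after 1 h RT detection.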

Test [6] addresses 3',5'-cyclic-AMP phosphodiesterase 4B (Homo sapiens) (UniProt Q07343). Briefly: qHTS Assay for Inhibitors of PDE-IV (AID 607; active = well fitted activation curve with a large enough effect in the main read-out, with a control signal flat, not every such curve was filed as active; note: % of control where 0% means no effect). The essentials:
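The readout is membrane depolarisation from a cAMP-sensing CNG channel, detected with a potential dye at ex 535/em 590. Cells were HEK293-derived (endogenous PDE-IV) at 1000 cells/well, titrated up to 22.9 uM final.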
For orientation: qHTS replaces the single test concentration by a dilution series.

The target in test [7] is Cytochrome P450 2C9 (Homo sapiens) (UniProt P11712). Briefly: qHTS Assay for Inhibitors and Substrates of Cytochrome P450 2C9 (AID 883). Note: potency is the fitted concentration of half-maximal effect; nearly all actives have a fitted effect of over 60% in size. The essentials: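 Signal: luciferase luminescence reporting luciferin produced by CYP2C9. Conditions: 10nM enzyme, Luciferin-H 100uM at KM, 25mM KPO4, 37C, 60 min NADPH-driven reaction. Reference: 57uM sulphaphenazole as 100% inhibition.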

The target of test [8] is Cytochrome P450 2D6 (Homo sapiens) (UniProt P10635). Briefly: qHTS Assay for Inhibitors and Substrates of Cytochrome P450 2D6 (AID 891). Note: nearly all actives have a fitted effect of over 60% in size. Note: potency is the fitted concentration of half-maximal effect. The method in brief: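 Luminescent read-out of luciferin formed by 5 nM human CYP2D6 demethylating 30 uM Luciferin-ME EGE (Km level) over 60 min at room temperature after NADPH regeneration addition. Data normalized to full inhibition by 1.43 uM quinidine.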

The target of test [9] is Muscarinic acetylcholine receptor M1 (Rattus norvegicus) (UniProt P08482). Briefly: qHTS Assay for Antagonists of Acetylcholine Muscarinic M1 Receptor: Measurement of IP-One Response (AID 944). Note: nearly all actives have a fitted effect of over 75% in size. The essentials: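 Antagonist mode with rat M1 receptor transfected into CHO cells. Compound is added first for 10 min, carbachol at its EC80 follows for 30 min, and lysis reagents then allow TR-FRET detection of accumulated IP1.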

In test [10] the target is Pyruvate kinase (Leishmania mexicana) (UniProt Q27686). Briefly: qHTS Validation Assay for Inhibitors of Leishmania Mexicana Pyruvate Kinase (AID 945).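 Note: 0% = DMSO only neutral control wells.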 The method in brief:
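Eight-point qHTS titrations in triplicate, data normalized to DMSO neutral control. Reaction: 0.2 nM LmPYK E451W mutant, 0.5 mM PEP, 0.1 mM ADP, 7 mM MgCl2, pH 7.2, one hour at room temperature; luminescent ATP detection.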

Test [11] deals with Pyruvate kinase PKM (Homo sapiens) (UniProt P14618). Briefly: qHTS Assay for Activators of Human Muscle Pyruvate Kinase (AID 954; active = well fitted curve in the direction sought with a large enough effect, not every such curve was filed as active;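 note: 0% = uninhibited enzyme and -100% = no enzyme or full thiadiazolimine inhibition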). The method in brief: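 PKM2, human, >95% pure, 0.1 nM; PEP 0.5 mM (Km), ADP 0.1 mM; 50 mM imidazole pH 7.2, 50 mM KCl, 0.01% Tween 20, 0.05% BSA; 1 h RT; luciferase luminescence readout.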
For test [12], the target named is Alpha-galactosidase A (Homo sapiens) (UniProt P06280). Briefly: Counterscreen for Glucocerebrosidase Inhibitors: qHTS Assay for Human alpha-Galactosidase at pH 4.5 (AID 992). Note: 0% is about no effect. The essentials: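 Fluorogenic 4-MU alpha-D-galactoside (80 uM) hydrolysis, 2 nM enzyme, pH 4.5 citrate buffer + 0.005% Tween-20; 20 min RT; NaOH/glycine pH 10 stop; Ex365/Em440. Compounds titrated 0.7 nM–77 uM; Hill-equation AC50.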
(In general: A counterscreen serves to expose hits that act by an unwanted route or on another target.)

The target of test [13] is alpha-glucosidase (Oryza sativa, rice) (UniProt Q653V4). Briefly: Counterscreen for Glucocerebrosidase Inhibitors: qHTS Assay for Rice alpha-Glucosidase at pH 5.0 (AID 997).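 Note: 0% = full activity with enzyme and -100% = basal without enzyme.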 The essentials: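 Endpoint fluorogenic assay at pH 5.0: compounds (0.7 nM to 77 uM) titrated against 4 nM rice enzyme and 400 uM 4-MU-alpha-glucoside for 20 min at room temperature; NaOH/glycine stop, read ex 365/em 440 nm, Hill-fitted AC50.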

In test [14] the target is Guanine nucleotide-binding protein G(i) subunit alpha-1 (Homo sapiens) (UniProt P63096). Briefly: qHTS Assay for Inhibitors of RGS12 GoLoco Motif Activity (Green Fluorophore) (AID 879).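 Note: 0% = labeled peptide with Gαi1 and full inhibition = labeled peptide alone without protein; negative values mean loss of peptide binding seen as reduced polarization.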 The essentials:
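A drop in FITC polarization marked displacement of the FITC-tagged RGS12 GoLoco peptide (10 nM) from Gαi1 (50 nM). Compounds were incubated 10 min at room temperature in Tris pH 7.5 buffer containing 150 mM NaCl, 0.1 mM GDP and 0.05% NP40; unlabeled peptide titration served as control.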

Test [15] can be described thus: qHTS Assay for Identification of Small Molecule Antagonists for NFkB Signaling Pathway (AID 895; active = well fitted inhibition curve with a large enough effect in the signal ratio, with a control signal flat, not every such curve was filed as active; the % refers to the signal ratio; note: potency is the fitted concentration of half-maximal effect). The essentials: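 ME-180 NFkB-bla cells (beta-lactamase under NFkB response element), plated overnight, treated with compound then 10 pM TNF alpha (about EC50) for 5 hrs at 37 C. LiveBLAzer FRET read at 460/530 nm emission, 405 nm excitation.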
Test [16] is described as follows: qHTS Assay for Identification of Small Molecule Agonists for Thrombopoietin (TPO) Signaling Pathway (AID 917). Note: % is set by controls: 0 for no effect and ±100 for the full control effect. The method in brief: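 Quantitative HTS for pathway activators: compounds were pin-transferred onto IL-3-starved Ba/F3 cells expressing human TPO receptor, TPO was added at its EC50 (26 pM final), and after 24 hrs at 37 C reporter luciferase was measured.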

Test [17] deals with Mitogen-activated protein kinase 10 (Mus musculus) (UniProt Q61831). Briefly: JNK3 AlphaScreen Assay (AID 530; active = well fitted curve in either direction with a large enough effect, not every such curve was filed as active). The method in brief:
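Activity was read by AlphaScreen after JNK3-containing HepG2 lysate (cytokine pre-activated) phosphorylated biotinylated GST-cJun with 10 uM ATP at room temperature. Phospho-Ser73 cJun antibody with Protein-A acceptor beads provided detection.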

Test [18] has as its target Cytochrome P450 3A4 (Homo sapiens) (UniProt P08684). Briefly: qHTS Assay for Activators of Cytochrome P450 3A4 (AID 885). Note: nearly all actives have a fitted effect of over 65% in size. The essentials:
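Activators are scored by enhanced luminescence from CYP3A4 conversion of luciferin-PPXE (25uM, equal to KM) to luciferin, after 60 min at RT with an NADPH-regenerating system.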

Test [19] has as its target Cytochrome P450 1A2 (Homo sapiens) (UniProt P05177). Briefly: p450-cyp1a2 (AID 410; calls by dose curve;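 note: -100% = full effect of reference inhibitor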). The essentials: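 O-Demethylation of luciferin 6' methyl ether by human CYP1A2 is monitored as luciferase luminescence. Substrate sits at Km (100uM); enzyme is 20nM. Values are scaled to 57 uM furafylline as maximal inhibition.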
The target in test [20] is Cytochrome P450 2C19 (Homo sapiens) (UniProt P33261). Briefly: qHTS Assay for Inhibitors and Substrates of Cytochrome P450 2C19 (AID 899). Note: % is set by controls: 0 for no effect and ±100 for the full control effect; nearly all actives have a fitted effect of over 60% in size. The method in brief: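 Signal comes from luciferase acting on luciferin released by CYP2C19-mediated hydroxylation of Luciferin-H EGE, 10uM (KM). Assay mix: 5nM enzyme, 50mM KPO4; 60 min at 37C with NADPH regeneration. Data normalized against 57uM ketoconazole.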

Molecules are shown by their SMILES. Several values for one entry are separate records, joined by “and”; a condition that tells them apart may be missing. Identical values can stand only once. Values without a mark were called inactive. Results filed as inconclusive are left out. Activity calls are given as the source filed them. Unless noted, calls come from the whole dose curve; as a rule, active = well fitted curve in the direction sought with a large enough effect; inconclusive = small, poorly fitted or top-dose-only effect, or another doubt; inactive = no such curve, though single readings can be large; an effect the other way counts as inactive or inconclusive. Where only a bound is given, the exact number is not on record here.

Pyruvate kinase PKM (Homo sapiens), sequence (P14618 whole entry, looked up): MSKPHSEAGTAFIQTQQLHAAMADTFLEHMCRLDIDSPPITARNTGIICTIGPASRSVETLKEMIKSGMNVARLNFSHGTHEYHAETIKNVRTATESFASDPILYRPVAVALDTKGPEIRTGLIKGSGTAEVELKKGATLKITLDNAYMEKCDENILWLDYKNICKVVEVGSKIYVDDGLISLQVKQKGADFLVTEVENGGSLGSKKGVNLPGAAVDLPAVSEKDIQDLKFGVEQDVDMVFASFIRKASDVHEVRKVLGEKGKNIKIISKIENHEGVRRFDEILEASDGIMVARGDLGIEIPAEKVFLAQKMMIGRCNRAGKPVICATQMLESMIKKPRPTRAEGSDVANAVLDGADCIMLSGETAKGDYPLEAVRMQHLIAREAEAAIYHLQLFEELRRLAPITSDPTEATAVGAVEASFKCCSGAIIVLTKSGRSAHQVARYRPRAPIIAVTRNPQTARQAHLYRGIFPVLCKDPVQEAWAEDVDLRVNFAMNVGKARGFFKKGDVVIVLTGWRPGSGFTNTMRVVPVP
Guanine nucleotide-binding protein G(i) subunit alpha-1 (Homo sapiens), sequence (P63096 whole entry, looked up): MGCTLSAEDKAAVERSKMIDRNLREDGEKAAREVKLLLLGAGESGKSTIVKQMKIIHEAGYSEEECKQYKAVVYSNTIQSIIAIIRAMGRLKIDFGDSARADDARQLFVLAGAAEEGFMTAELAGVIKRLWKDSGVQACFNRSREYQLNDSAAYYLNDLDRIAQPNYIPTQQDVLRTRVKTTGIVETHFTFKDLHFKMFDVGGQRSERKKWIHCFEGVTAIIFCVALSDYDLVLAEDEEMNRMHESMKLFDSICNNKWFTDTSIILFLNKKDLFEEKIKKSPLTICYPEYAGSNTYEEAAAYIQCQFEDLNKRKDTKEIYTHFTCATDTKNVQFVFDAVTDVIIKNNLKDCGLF
Muscarinic acetylcholine receptor M1 (Rattus norvegicus), sequence (P08482 whole entry, looked up): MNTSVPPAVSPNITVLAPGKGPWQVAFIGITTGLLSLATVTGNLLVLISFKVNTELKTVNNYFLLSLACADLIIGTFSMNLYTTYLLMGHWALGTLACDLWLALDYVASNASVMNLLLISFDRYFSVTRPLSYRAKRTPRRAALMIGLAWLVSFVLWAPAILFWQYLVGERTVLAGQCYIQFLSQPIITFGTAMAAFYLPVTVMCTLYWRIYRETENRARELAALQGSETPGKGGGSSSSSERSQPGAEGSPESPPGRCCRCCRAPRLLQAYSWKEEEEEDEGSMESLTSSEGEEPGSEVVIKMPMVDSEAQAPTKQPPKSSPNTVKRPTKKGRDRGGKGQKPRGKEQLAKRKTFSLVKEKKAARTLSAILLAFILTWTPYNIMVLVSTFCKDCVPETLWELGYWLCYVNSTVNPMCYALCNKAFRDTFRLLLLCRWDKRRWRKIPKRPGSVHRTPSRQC
3',5'-cyclic-AMP phosphodiesterase 4B (Homo sapiens), sequence (Q07343 whole entry, looked up): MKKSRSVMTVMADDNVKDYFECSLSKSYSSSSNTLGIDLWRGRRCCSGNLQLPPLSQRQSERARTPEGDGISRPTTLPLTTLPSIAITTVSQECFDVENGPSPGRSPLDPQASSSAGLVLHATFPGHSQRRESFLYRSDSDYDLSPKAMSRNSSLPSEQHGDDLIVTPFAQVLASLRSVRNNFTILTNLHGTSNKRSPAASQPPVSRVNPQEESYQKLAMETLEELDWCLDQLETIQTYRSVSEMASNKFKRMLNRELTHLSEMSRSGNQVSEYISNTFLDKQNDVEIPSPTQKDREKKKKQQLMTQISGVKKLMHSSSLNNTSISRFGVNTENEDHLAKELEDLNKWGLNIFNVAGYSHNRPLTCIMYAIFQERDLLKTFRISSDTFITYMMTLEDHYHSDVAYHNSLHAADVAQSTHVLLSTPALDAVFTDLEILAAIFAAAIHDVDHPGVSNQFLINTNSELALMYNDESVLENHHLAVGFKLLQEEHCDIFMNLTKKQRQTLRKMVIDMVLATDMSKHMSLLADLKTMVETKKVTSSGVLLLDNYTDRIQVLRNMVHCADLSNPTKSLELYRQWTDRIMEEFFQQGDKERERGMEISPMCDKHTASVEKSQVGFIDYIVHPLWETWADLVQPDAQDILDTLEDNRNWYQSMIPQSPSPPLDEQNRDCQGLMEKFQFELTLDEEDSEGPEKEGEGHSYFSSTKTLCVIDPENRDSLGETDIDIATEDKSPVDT
Alpha-galactosidase A (Homo sapiens), sequence (P06280 whole entry, looked up): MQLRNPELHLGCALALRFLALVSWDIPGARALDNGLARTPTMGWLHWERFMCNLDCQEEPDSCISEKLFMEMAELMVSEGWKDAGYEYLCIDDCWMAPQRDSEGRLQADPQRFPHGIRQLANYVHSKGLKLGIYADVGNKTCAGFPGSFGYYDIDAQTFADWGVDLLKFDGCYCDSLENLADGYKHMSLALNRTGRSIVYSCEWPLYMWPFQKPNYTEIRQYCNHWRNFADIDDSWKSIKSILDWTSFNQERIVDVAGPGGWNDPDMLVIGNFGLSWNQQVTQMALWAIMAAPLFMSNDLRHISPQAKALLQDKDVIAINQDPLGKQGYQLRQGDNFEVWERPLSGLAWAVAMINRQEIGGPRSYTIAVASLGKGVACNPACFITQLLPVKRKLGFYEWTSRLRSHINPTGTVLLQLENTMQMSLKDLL
Pyruvate kinase (Leishmania mexicana), sequence (Q27686 2-499 E452W): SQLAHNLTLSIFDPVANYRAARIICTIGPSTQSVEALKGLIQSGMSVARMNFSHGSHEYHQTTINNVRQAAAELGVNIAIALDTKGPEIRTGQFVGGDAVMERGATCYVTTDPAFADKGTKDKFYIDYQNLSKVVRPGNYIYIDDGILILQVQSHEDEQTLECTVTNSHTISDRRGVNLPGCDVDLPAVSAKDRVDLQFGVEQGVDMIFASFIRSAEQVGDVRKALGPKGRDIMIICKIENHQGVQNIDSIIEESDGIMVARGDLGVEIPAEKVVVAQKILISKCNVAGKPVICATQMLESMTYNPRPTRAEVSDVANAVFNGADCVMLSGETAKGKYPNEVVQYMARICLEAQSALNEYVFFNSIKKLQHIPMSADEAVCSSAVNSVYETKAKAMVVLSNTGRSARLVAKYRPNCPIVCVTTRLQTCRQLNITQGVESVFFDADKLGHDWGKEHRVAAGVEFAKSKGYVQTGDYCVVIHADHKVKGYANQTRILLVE
Glucocorticoid receptor (Homo sapiens), sequence (P04150 whole entry, looked up): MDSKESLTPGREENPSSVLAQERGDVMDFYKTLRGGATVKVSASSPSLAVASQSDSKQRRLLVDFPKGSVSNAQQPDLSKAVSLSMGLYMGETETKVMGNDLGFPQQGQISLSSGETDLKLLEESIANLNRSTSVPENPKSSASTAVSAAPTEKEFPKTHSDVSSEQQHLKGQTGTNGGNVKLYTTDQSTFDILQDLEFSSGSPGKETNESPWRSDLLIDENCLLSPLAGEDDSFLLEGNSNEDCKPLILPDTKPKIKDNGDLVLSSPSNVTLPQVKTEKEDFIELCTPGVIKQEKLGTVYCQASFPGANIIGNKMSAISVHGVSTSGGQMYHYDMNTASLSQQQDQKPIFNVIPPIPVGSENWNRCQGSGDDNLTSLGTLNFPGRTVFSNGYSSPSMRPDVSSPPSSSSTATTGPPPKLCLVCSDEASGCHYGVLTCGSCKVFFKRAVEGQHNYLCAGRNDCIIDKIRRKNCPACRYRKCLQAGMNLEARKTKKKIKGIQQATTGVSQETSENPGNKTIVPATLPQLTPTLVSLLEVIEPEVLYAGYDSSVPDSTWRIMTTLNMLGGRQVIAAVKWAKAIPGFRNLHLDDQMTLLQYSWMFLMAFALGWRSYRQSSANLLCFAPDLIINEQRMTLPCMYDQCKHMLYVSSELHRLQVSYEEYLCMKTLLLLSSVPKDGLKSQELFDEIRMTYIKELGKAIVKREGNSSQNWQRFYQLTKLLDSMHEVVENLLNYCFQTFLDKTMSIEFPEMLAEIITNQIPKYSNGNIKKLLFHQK
Cytochrome P450 2D6 (Homo sapiens), sequence (P10635 whole entry, looked up): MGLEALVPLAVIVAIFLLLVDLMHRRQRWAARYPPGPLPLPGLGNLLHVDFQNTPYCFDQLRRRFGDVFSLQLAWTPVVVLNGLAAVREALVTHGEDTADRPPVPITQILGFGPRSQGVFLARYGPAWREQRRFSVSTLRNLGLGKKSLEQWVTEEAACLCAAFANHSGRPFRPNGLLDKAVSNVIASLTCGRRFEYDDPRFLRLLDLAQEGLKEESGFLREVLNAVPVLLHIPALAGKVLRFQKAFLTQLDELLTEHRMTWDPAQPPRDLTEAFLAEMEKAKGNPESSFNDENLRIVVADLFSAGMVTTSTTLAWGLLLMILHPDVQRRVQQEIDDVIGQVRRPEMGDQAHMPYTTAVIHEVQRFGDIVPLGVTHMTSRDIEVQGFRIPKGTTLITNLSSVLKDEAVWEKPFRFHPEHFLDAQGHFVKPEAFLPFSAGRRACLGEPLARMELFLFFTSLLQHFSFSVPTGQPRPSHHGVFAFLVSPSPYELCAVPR
Cytochrome P450 1A2 (Homo sapiens), sequence (P05177 whole entry, looked up): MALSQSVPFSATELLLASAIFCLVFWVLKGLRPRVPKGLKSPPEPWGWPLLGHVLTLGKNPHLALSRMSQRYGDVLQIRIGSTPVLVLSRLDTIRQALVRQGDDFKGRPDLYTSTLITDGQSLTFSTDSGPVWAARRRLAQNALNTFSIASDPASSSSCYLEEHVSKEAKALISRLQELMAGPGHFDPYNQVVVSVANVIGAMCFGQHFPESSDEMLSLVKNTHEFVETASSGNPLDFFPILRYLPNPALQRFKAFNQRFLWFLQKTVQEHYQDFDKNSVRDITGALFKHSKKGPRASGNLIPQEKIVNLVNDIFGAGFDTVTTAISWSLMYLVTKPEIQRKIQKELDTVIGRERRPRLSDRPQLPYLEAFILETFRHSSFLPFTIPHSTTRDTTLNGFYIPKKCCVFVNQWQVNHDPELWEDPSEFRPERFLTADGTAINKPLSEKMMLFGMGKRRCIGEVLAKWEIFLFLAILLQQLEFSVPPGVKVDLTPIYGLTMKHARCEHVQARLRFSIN

With `CC(C)(C)[C@@]1(O)CCN2C[C@@H]3c4ccccc4CCc4cccc(c43)[C@@H]2C1`, the activity change, negative = inhibition is -4.55% [at 38 µM] and 8.62% [at 38 µM] in [1]; -14.6% [at 38 µM] and -5.47% [at 38 µM] in test [2]. The activity, negative = inhibition in test [3] is -1.04% [at 38 µM] and -27.5% [at 38 µM]. Further, the Potency in test [4] is more than 46 µM; in test [5] it was more than 46 µM; in [7], 1.58 µM (active); in test [8], 79.4 nM (active) and 501 nM (active). Also, the Potency entry in [6], in [9] and in [13] was “inactive” throughout. Also, the compound was called inactive in test [10], in test [11] and in test [12].

Regarding `CO/N=C(\C(=O)N[C@@H]1C(=O)N2C(C(=O)O)=C(CSc3nc(=O)c(O)nn3C)CS[C@@H]12)c1csc(N)n1`, the figures for the activity change, negative = inhibition in test [1] and in [2] were -11.1% [at 38 µM] and 4.37% [at 38 µM], respectively. Besides, the Potency in test [4] and in test [5] was more than 46 µM each time. Further, the Potency entry in test [6], in test [15], in test [9] and in test [13] was “inactive” in each case. Also, the outcome in [14], in test [16], in [10], in [11] and in test [12] was inactive.

Consider `C[C@H]1CN(S(=O)(=O)c2cccc3cnccc23)CCN1`, for which the activity change, negative = inhibition in [1] is -12.4% [at 38 µM]; in test [2], 1.25% [at 38 µM]. For the same compound, the activity, negative = inhibition in test [3] was 2.7% [at 38 µM]. Besides, the Potency in [4] is more than 46 µM; in [5], more than 46 µM; in [15], 2.82 µM (active). In addition, the Potency entry in test [17], in test [6], in test [18], in test [9] and in test [13] was “inactive” in each case. The compound was classed as inactive in [14], in test [16], in [10], in [11] and in test [12].

`CC1=C(C(=O)O)N2C(=O)[C@@H](NC(=O)[C@@H](N)C3=CCC=CC3)[C@@H]2SC1`: the Potency entry in test [19], in test [17], in test [6], in test [18], in [8] and in test [20] was “inactive” in each case. Further, the Potency result in [9] and in test [13] was “inactive” in each case. Further, in test [2], the activity change, negative = inhibition was 1.78% [at 38 µM]. Moreover, the activity, negative = inhibition in test [3] is -5.32% [at 38 µM]. For the same compound, the Potency in test [4] and in test [5] was more than 46 µM each time. Moreover, the compound was classed as inactive in [14], in test [16], in test [10], in test [11] and in [12].

Turning to `OC[C@@H]1O[C@H](O)[C@@H](Cl)[C@H](O)[C@@H]1O`, the Potency entry in test [19], in test [6], in test [9] and in test [13] was “inactive” each time. For the same compound, the activity change, negative = inhibition in [2] is 4.5% [at 38 µM]. The activity, negative = inhibition in test [3] was 14% [at 38 µM]. In addition, the Potency in test [4] and in test [5] was more than 46 µM each time. Moreover, the compound was classed as inactive in test [14], in test [16], in [10], in [11] and in [12].
